# Assay results: the supplement of paper PMC8728848
# The full list was thinned out, with the strongest signals kept by preference.
# B1: HHA (Hippeastrum hybrid) (protein)
# chain: MQQDCNLVLYDVDKPIWASNTGGLARDCHLNMQSDGNLVVYAPRNQVIWASNTQGENGNYVCILQKDRNVVIYGTARWATGTNIHGAGIVGVPGSAPQNTTAEMIKLVRKYLITK
# Experiments:
# Experiment in all cases: glycan array binding signal (z-score within array); higher = stronger binding
# Conditions in all cases: glycan notation: IUPAC condensed, linker removed
# Fuc(a1-2)Gal = target: Fuc(a1-2)Gal
# Summary of the method: (§1)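 The binding signal is a Z-score computed within each array. Data were drawn from 3228 arrays in the Consortium for Functional Glycomics database, restricted to those with a known protein sequence. Scores were averaged over arrays of the same protein sequence at different concentrations or buffers, and over linkers, and negative values can be taken as non-binding.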
# [1] = target: Fuc(a1-2)Gal(b1-4)GlcNAc(b1-2)Man(a1-3)[Fuc(a1-2)Gal(b1-4)GlcNAc(b1-2)Man(a1-6)]Man(b1-4)GlcNAc(b1-4)GlcNAc
# Summary of the method: as §1
# [2] = target: Fuc(a1-2)Gal(b1-4)GlcNAc6S
# Summary of the method: as §1
# [3] = target: Fuc(a1-2)[GalNAc(a1-3)]Gal
# Summary of the method: as §1
# [4] = target: Fuc(a1-2)[GalNAc(a1-3)]Gal(b1-3)GalNAc(b1-3)Gal(a1-4)Gal(b1-4)Glc
# Summary of the method: as §1
# [5] = target: Fuc(a1-2)[GalNAc(a1-3)]Gal(b1-4)GlcNAc(b1-2)Man(a1-3)[Fuc(a1-2)[GalNAc(a1-3)]Gal(b1-4)GlcNAc(b1-2)Man(a1-6)]Man(b1-4)GlcNAc(b1-4)GlcNAc
# Summary of the method: as §1
# [6] = target: Fuc(a1-3)[Gal(b1-4)]GlcNAc(b1-3)GalNAc
# Summary of the method: as §1
# [7] = target: Fuc(a1-3)[Gal(b1-4)]GlcNAc(b1-4)Gal(b1-4)[Fuc(a1-3)]GlcNAc(b1-4)Gal(b1-4)[Fuc(a1-3)]GlcNAc
# Summary of the method: as §1
# [8] = target: Fuc(a1-3)[GalNAc(b1-4)]GlcNAc
# Summary of the method: as §1
# [9] = target: Fuc(a1-3)[GalNAc(b1-4)]GlcNAc6S
# Summary of the method: as §1
# [10] = target: Gal(a1-4)Gal(b1-4)GlcNAc(b1-3)Gal(b1-4)Glc
# Summary of the method: as §1
# [11] = target: Gal(b1-4)GlcNAc(b1-2)Man(a1-6)[Man(a1-3)]Man(b1-4)GlcNAc(b1-4)GlcNAc
# Summary of the method: as §1
# [12] = target: Gal(b1-4)GlcNAc(b1-3)[Gal(b1-4)GlcNAc(b1-6)]GalNAc
# Summary of the method: as §1
# [13] = target: Gal(b1-4)GlcNAc(b1-6)Gal(b1-4)GlcNAc(b1-6)GalNAc
# Summary of the method: as §1
# GalNAc4S6S(b1-4)GlcNAc = target: GalNAc4S6S(b1-4)GlcNAc
# Summary of the method: as §1
# GalNAc6S(b1-4)GlcNAc = target: GalNAc6S(b1-4)GlcNAc
# Summary of the method: as §1
# [14] = target: GlcNAc(a1-3)Gal(b1-4)GlcNAc
# Summary of the method: as §1
# [15] = target: GlcNAc(a1-6)Gal(b1-4)GlcNAc
# Summary of the method: as §1
# [16] = target: GlcNAc(b1-2)Man(a1-3)[GlcNAc(b1-2)Man(a1-6)]Man(b1-4)GlcNAc(b1-4)[Fuc(a1-6)]GlcNAc
# Summary of the method: as §1
# [17] = target: GlcNAc(b1-3)Gal(b1-4)GlcNAc(b1-2)Man(a1-3)[GlcNAc(b1-3)Gal(b1-4)GlcNAc(b1-2)Man(a1-6)]Man(b1-4)GlcNAc(b1-4)[Fuc(a1-6)]GlcNAc
# Summary of the method: as §1
# [18] = target: GlcNAc(b1-3)Gal(b1-4)GlcNAc(b1-3)Gal(b1-4)GlcNAc(b1-3)Gal(b1-4)GlcNAc(b1-3)Gal(b1-4)GlcNAc(b1-2)[GlcNAc(b1-3)Gal(b1-4)GlcNAc(b1-3)Gal(b1-4)GlcNAc(b1-3)Gal(b1-4)GlcNAc(b1-3)Gal(b1-4)GlcNAc(b1-6)]Man(a1-6)[GlcNAc(b1-3)Gal(b1-4)GlcNAc(b1-3)Gal(b1-4)GlcNAc(b1-3)Gal(b1-4)GlcNAc(b1-3)Gal(b1-4)GlcNAc(b1-2)Man(a1-3)]Man(b1-4)GlcNAc(b1-4)[Fuc(a1-6)]GlcNAc
# Summary of the method: as §1
# [19] = target: GlcNAc(b1-3)Gal(b1-4)GlcNAc(b1-6)[GlcNAc(b1-3)]Gal(b1-4)GlcNAc
# Summary of the method: as §1
# [20] = target: GlcNAc(b1-3)[GlcNAc(b1-6)]GlcNAc(b1-4)GlcNAc
# Summary of the method: as §1
# GlcNAc(b1-4)GlcNAc = target: GlcNAc(b1-4)GlcNAc
# Summary of the method: as §1
# [21] = target: Man(a1-2)Man(a1-3)[Man(a1-6)]Man(a1-6)[Man(a1-2)Man(a1-3)]Man(b1-4)GlcNAc(b1-4)GlcNAc
# Summary of the method: as §1
# [22] = target: Man(a1-2)Man(a1-6)[Man(a1-3)]Man(a1-6)[Man(a1-2)Man(a1-2)Man(a1-3)]Man
# Summary of the method: as §1
# [23] = target: Man(a1-2)Man(a1-6)[Man(a1-3)]Man(a1-6)[Man(a1-2)Man(a1-2)Man(a1-3)]Man(b1-4)GlcNAc(b1-4)GlcNAc
# Summary of the method: as §1
# Man(a1-3)[Man(a1-6)]Man = target: Man(a1-3)[Man(a1-6)]Man
# Summary of the method: as §1
# [24] = target: Man(a1-3)[Man(a1-6)]Man(a1-6)[Man(a1-2)Man(a1-3)]Man(b1-4)GlcNAc(b1-4)GlcNAc
# Summary of the method: as §1
# [25] = target: Man(a1-3)[Man(a1-6)]Man(a1-6)[Man(a1-3)]Man
# Summary of the method: as §1
# [26] = target: Man(a1-3)[Man(a1-6)]Man(a1-6)[Man(a1-3)]Man(b1-4)GlcNAc(b1-4)GlcNAc
# Summary of the method: as §1
# [27] = target: Man(a1-3)[Man(a1-6)]Man(b1-4)GlcNAc(b1-4)GlcNAc
# Summary of the method: as §1
# [28] = target: Man(a1-3)[Man(a1-6)]Man(b1-4)GlcNAc(b1-4)[Fuc(a1-6)]GlcNAc
# Summary of the method: as §1
# Neu5Ac(a2-3)Gal = target: Neu5Ac(a2-3)Gal
# Summary of the method: as §1
# [29] = target: Neu5Ac(a2-3)Gal(b1-3)GalNAc(b1-4)[Neu5Ac(a2-3)]Gal(b1-4)Glc
# Summary of the method: as §1
# [30] = target: Neu5Ac(a2-3)Gal(b1-3)GlcNAc(b1-6)GalNAc
# Summary of the method: as §1
# [31] = target: Neu5Ac(a2-3)Gal(b1-4)GlcNAc(b1-2)[Neu5Ac(a2-3)Gal(b1-4)GlcNAc(b1-6)]Man(a1-6)[Neu5Ac(a2-3)Gal(b1-4)GlcNAc(b1-2)Man(a1-3)][GlcNAc(b1-4)]Man(b1-4)GlcNAc(b1-4)GlcNAc
# Summary of the method: as §1
# [32] = target: Neu5Ac(a2-3)Gal(b1-4)GlcNAc(b1-3)Gal(b1-4)GlcNAc(b1-3)[Neu5Ac(a2-3)Gal(b1-4)GlcNAc(b1-3)Gal(b1-4)GlcNAc(b1-6)]GalNAc
# Summary of the method: as §1
# [33] = target: Neu5Ac(a2-3)Gal(b1-4)[Fuc(a1-3)]GlcNAc(b1-3)Gal(b1-4)GlcNAc
# Summary of the method: as §1
# [34] = target: Neu5Ac(a2-3)Gal(b1-4)[Fuc(a1-3)]GlcNAc(b1-6)[Gal(b1-3)]GalNAc
# Summary of the method: as §1
# [35] = target: Neu5Ac(a2-3)[Neu5Ac(a2-6)]GalNAc
# Summary of the method: as §1
# [36] = target: Neu5Ac(a2-6)Gal(b1-4)GlcNAc(b1-2)Man(a1-3)[Man(a1-6)]Man(b1-4)GlcNAc(b1-4)GlcNAc
# Summary of the method: as §1
# [37] = target: Neu5Ac(a2-6)Gal(b1-4)GlcNAc(b1-2)Man(a1-6)[Man(a1-3)]Man(b1-4)GlcNAc(b1-4)GlcNAc
# Summary of the method: as §1
# [38] = target: Neu5Ac(a2-6)Gal(b1-4)GlcNAc(b1-3)Gal(b1-4)GlcNAc(b1-2)Man(a1-3)[Neu5Ac(a2-6)Gal(b1-4)GlcNAc(b1-3)Gal(b1-4)GlcNAc(b1-2)Man(a1-6)]GalNAc
# Summary of the method: as §1
# [39] = target: Neu5Ac(a2-6)Gal(b1-4)GlcNAc(b1-3)Gal(b1-4)GlcNAc(b1-3)Gal(b1-4)GlcNAc(b1-2)Man(a1-3)[Neu5Ac(a2-6)Gal(b1-4)GlcNAc(b1-3)Gal(b1-4)GlcNAc(b1-3)Gal(b1-4)GlcNAc(b1-2)Man(a1-6)]GalNAc
# Summary of the method: as §1
# [40] = target: Neu5Ac(a2-6)GalNAc(b1-4)GlcNAc
# Summary of the method: as §1
# [41] = target: Neu5Ac(a2-8)Neu5Ac(a2-8)Neu5Ac(a2-3)[Gal(b1-3)GalNAc(b1-4)]Gal(b1-4)Glc
# Summary of the method: as §1
# Neu5Ac(b2-6)GalNAc = target: Neu5Ac(b2-6)GalNAc
# Summary of the method: as §1
binder,measurement,setting,value
B1,glycan array binding signal (z-score),Fuc(a1-2)Gal,-0.215
same,glycan array binding signal (z-score),[1],0.036
same,glycan array binding signal (z-score),[2],-0.207
same,glycan array binding signal (z-score),[3],-0.21
same,glycan array binding signal (z-score),[4],-0.213
same,glycan array binding signal (z-score),[5],-0.159
same,glycan array binding signal (z-score),[6],-0.17
same,glycan array binding signal (z-score),[7],-0.255
same,glycan array binding signal (z-score),[8],-0.196
same,glycan array binding signal (z-score),[9],-0.214
same,glycan array binding signal (z-score),[10],-0.203
same,glycan array binding signal (z-score),[11],3.97
same,glycan array binding signal (z-score),[12],-0.247
same,glycan array binding signal (z-score),[13],-0.191
same,glycan array binding signal (z-score),GalNAc4S6S(b1-4)GlcNAc,-0.218
same,glycan array binding signal (z-score),GalNAc6S(b1-4)GlcNAc,-0.209
same,glycan array binding signal (z-score),[14],-0.2
same,glycan array binding signal (z-score),[15],-0.203
same,glycan array binding signal (z-score),[16],-0.168
same,glycan array binding signal (z-score),[17],-0.147
same,glycan array binding signal (z-score),[18],-0.124
same,glycan array binding signal (z-score),[19],-0.185
same,glycan array binding signal (z-score),[20],-0.264
same,glycan array binding signal (z-score),GlcNAc(b1-4)GlcNAc,-0.211
same,glycan array binding signal (z-score),[21],3.35
same,glycan array binding signal (z-score),[22],2.72
same,glycan array binding signal (z-score),[23],3.81
same,glycan array binding signal (z-score),Man(a1-3)[Man(a1-6)]Man,5.62
same,glycan array binding signal (z-score),[24],5.57
same,glycan array binding signal (z-score),[25],5.35
same,glycan array binding signal (z-score),[26],5.15
same,glycan array binding signal (z-score),[27],8.3
same,glycan array binding signal (z-score),[28],6.07
same,glycan array binding signal (z-score),Neu5Ac(a2-3)Gal,-0.214
same,glycan array binding signal (z-score),[29],-0.218
same,glycan array binding signal (z-score),[30],-0.216
same,glycan array binding signal (z-score),[31],-0.221
same,glycan array binding signal (z-score),[32],-0.187
same,glycan array binding signal (z-score),[33],-0.211
same,glycan array binding signal (z-score),[34],-0.179
same,glycan array binding signal (z-score),[35],-0.215
same,glycan array binding signal (z-score),[36],0.002
same,glycan array binding signal (z-score),[37],3.55
same,glycan array binding signal (z-score),[38],-0.165
same,glycan array binding signal (z-score),[39],-0.107
same,glycan array binding signal (z-score),[40],-0.222
same,glycan array binding signal (z-score),[41],-0.177
same,glycan array binding signal (z-score),Neu5Ac(b2-6)GalNAc,-0.213
